Screening data (PubChem BioAssay)
An excerpt weighted towards active compounds, which were near 12% of everything screened.
BAZ2B inh: BAZ2B (human) inhibition; Q9UIF8; AlphaScreen BAZ2B-H3K14Ac peptide displacement; Potency, µM (titrated, usually from 114 µM), for inactives: at the top dose activity change, negative = inhibition, usual class: inhibitors; 4.4% of 360,000 active; AID 504333; also: % is scaled to controls: 0 for no effect and ±100 for the full control effect; nearly all actives have a fitted effect of over 60% in size
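AlphaScreen luminescence quantifies BAZ2B engagement of H3K14Ac peptide; the protein and biotinylated peptide are both at 50 nM final, buffer PBS pH 7.4 with 0.01% Tween-20, all steps at room temperature.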
JMJD2A Tudor: blocks the human JMJD2A Tudor domain; 4.4% of 390,000 active; O75164; Potency, µM (titrated, usually from 114 µM), without a hit: at the highest dose activity change, negative = inhibition, most hits filed as inhibitors; AID 504339; AlphaScreen JMJD2A-Tudor / H3K4me3 peptide binding; also: % is scaled to controls: 0 for no effect and ±100 for the full control effect; nearly all actives have a fitted effect of over 50% in size
HP1b chromo inh: blocks HP1-beta chromodomain binding to methylated histone tails; AlphaScreen HP1-beta / biotin-H3K9me3 peptide binding; 0.56% of 390,000 active; AID 540317; Potency, µM (top dose mostly 114 µM), inactives show at the top dose activity change, negative = inhibition, hits mostly inhibitors; P83916; also: nearly all actives have a fitted effect of over 70% in size
Target sequence (P83916 whole entry, looked up): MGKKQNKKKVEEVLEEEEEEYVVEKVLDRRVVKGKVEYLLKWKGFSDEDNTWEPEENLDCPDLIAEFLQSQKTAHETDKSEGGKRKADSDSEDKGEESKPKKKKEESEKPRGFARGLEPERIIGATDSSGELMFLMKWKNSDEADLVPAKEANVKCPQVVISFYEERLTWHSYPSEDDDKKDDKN
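Compound inhibition of the preformed complex between 50 nM HP1-beta and 50 nM biotinylated H3K9me3 peptide was read by AlphaScreen. Buffer was PBS pH 7.4 with 0.01% Tween-20. Incubations ran 30 min at room temperature, with 10 ug/mL donor/acceptor beads.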
G9a block: G9a (human) methyltransferase inhibition; Potency, µM (series often up to 102 µM), for the others: top-dose activity, negative = inhibition, actives largely listed as inhibitors; 8.8% of 350,000 active; AID 504332; Q96KQ7; G9a H3K9 monomethylation, AlphaScreen, 2 h; also: % is scaled to controls: 0 for no effect and ±100 for the full control effect; nearly all actives have a fitted effect of over 75% in size
Target sequence (Q96KQ7 913-1193 limits assumed): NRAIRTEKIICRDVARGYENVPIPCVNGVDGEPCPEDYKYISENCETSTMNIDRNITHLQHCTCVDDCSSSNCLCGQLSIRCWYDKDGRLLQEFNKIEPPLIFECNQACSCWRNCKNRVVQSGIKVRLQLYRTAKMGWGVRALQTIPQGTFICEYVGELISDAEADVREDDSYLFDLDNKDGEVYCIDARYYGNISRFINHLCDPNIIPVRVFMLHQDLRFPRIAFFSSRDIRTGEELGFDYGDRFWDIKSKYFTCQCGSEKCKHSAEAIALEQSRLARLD
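G9a (20 nM) was preincubated 15 min with compound, then reacted 2 h at room temperature with 500 nM biotin-H3K9 peptide and 20 µM SAM. Monomethyl-H3K9 detected by AlphaScreen using anti-H3K9me1 antibody.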
Sfp inh: blocks B. subtilis Sfp PPTase activity; Q9F4F7; Biochemical Sfp PPTase activity, qHTS; Potency, µM, inactives show largest response in the series, negative = inhibition, hits mostly inhibitors; 3.5% of 310,000 active; AID 1490;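 also: the enzyme is Sfp with the accession as filed and its product quenches rhodamine fluorescence; 0% = enzyme reaction without inhibitor and -100% = no enzyme wells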
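With Hepes-Na pH 7.6 buffer containing 10 mM MgCl2, Sfp (15 nM) modified BHQ-2-YbbR (12.5 uM) using rhodamine-CoA (5 uM). Two reads 30 minutes apart at 525/598 nm yielded each well's rate.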
L3MBTL1 block: L3MBTL1 (human) inhibition | Q9Y468 | AlphaScreen L3MBTL1–H3K9me1 peptide binding | Potency, µM (highest dose often 57.1 µM), inactives show top-dose activity, negative = inhibition, hits mostly inhibitors | 0.66% of 230,000 active | AID 485360; also: % is scaled to controls: 0 for no effect and ±100 for the full control effect; nearly all actives have a fitted effect of over 60% in size
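AlphaScreen assay: L3MBTL1 (50 nM final) was preincubated 30 min at room temperature with biotinylated H3(1-15)K9me1 peptide (75 nM final), then 30 min with library compounds; streptavidin donor and nickel chelate acceptor beads (10 ug/mL final) added, 30 min dark.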
The depositor's hits bear a star; ? = inconclusive; · = no result given; ! = repeats disagree; [ ] = remark or other dose. Calls follow the shape of the dose curve; as a rule, active = well fitted curve in the direction sought with a large enough effect; inconclusive = small, poorly fitted or top-dose-only effect, or another doubt; inactive = no such curve, though single readings can be large; an effect the other way counts as inactive or inconclusive. Potency is read from the fitted curve at half-maximal effect.

SMILES	BAZ2B inh	JMJD2A Tudor	HP1b chromo inh	G9a block	Sfp inh	L3MBTL1 block
CCOC(=O)c1c(NC(=O)C2CC2)sc2c1CC(C)(C)OC2	-23%	10%	40%	35µM*	9%	·
O=C1CC(/C=C/c2ccncc2)=Nc2ccccc2N1	-20%	-12%	37%	40µM*	4%	·
Cc1ccc(S(=O)(=O)Oc2ccc(/C=C3/C(=N)N4C(=NC3=O)SN=C4S(C)(=O)=O)cc2)cc1	?	?	-7%[57 µM]	·	-13%	·
COc1ccc(N2CCN(C(CNC(=O)C(=O)NCCCn3ccnc3)c3cccnc3)CC2)cc1 (stereo not given)	·	45µM*	15%	?	5%	·
Cc1ccc(N2C(=O)CS(=O)(=O)C23C(=O)N(Cc2ccc(Cl)cc2)c2ccccc23)cc1C (stereo not given)	4%[57.1 µM]	-16%	28%	-47%[59 µM]	·	·
COc1cccc(NC(=O)NNC(=O)CCc2ccc(O)c(O)c2)c1	-17%	-9%	35%	·	56µM*	·
CCCCn1c(N)c(C(=S)NC(=O)CC(C)C)c(=O)n(C)c1=O	8%	-29%	3%	29%[59 µM]	9%	11%
Cc1ccn2c(Nc3ccc4c(c3)OCCO4)c(-c3cccs3)nc2c1	25µM*	?	?	14µM*	·	·
c1ncc(CCCC2CCNCC2)[nH]1	·	·	·	·	27%	·
CCCCN(C)S(=O)(=O)c1ccc(C(=O)Nc2nnc(CSC)o2)cc1	?	79µM*	27%	·	15%	8%
Cc1ccc(/C=N/NC(=O)c2ccccc2OCc2cccc(Br)c2)o1	-39%	-36%	?	25µM*	-20%	0%
COCCSc1ccccc1C(=O)N1CCc2ccccc2C1	-24%	6%	41%	37%[12.7 µM]	21%	-1%
Cc1ccc(-n2c(CCc3ccccc3)n[nH]c2=S)cc1C	-31%	?	6%	2µM*	13%	-2%
Cc1ccc(S(=O)(=O)Nc2cc3c(cc2N2CCOCC2)n(C)c(=O)c(=O)n3C)cc1	-22%	-2%	52%	?	-2%	·
CN(C)C(=O)c1ccc(-c2nc(NCc3cccnc3)c3ccccc3n2)cc1	·	·	·	·	-2%	·
COc1ccccc1NC(=O)N1CCN(C)CC1	50µM*	40µM*	-29%	20µM*	2%	1%
COc1c2c(cc3c1C(NC(N)=O)[N+](C)(C)CC3)OCO2 (stereo not given)	·	·	·	·	4%	·
Cc1ccc2c(c1)c(/C=C/c1cc[n+](C)cc1)c(C)n2C	-15%	?	8%	45µM*	-17%	·
CCOc1ccc2c(c1)sc1nc(=O)n(-c3ccc(Cl)c(Cl)c3)c(=O)n12	-1%	5%	39%	7%[59 µM]	·	·
O=C(c1ccco1)N1CCC2(CCN(Cc3ccccc3)CC2)CC1	·	·	·	-6%[12.7 µM]	12%	·
CCN(CC)S(=O)(=O)c1cc(NC(=O)C2CC(=O)N(Cc3ccccc3)C2)ccc1Cl (stereo not given)	-7%	-25%	18%	-7%[12.7 µM]	·	-4%
Cc1ccccc1-c1nnc(CN2CCC(C)CC2)o1	-16%	-7%	24%	-13%	9%	·
CCC(=O)NCc1nc2ccccc2n1Cc1ccccc1	3%	-10%	13%	8%[59 µM]	·	·
Nc1ncnc2oc(-c3ccoc3)c(-c3ccco3)c12	·	50µM*	56µM*	·	·	·
COc1ccc(C2=Nn3c(nnc3-c3cccc(OC)c3OC)SC2)c(OC)c1	·	-21%	·	·	-4%	·
SMILES	BAZ2B inh	JMJD2A Tudor	HP1b chromo inh	G9a block	Sfp inh	L3MBTL1 block
O=C(O)c1ccc2c(c1)C(=O)N(c1cccc3ccccc13)C2=O	-7%	-9%	10%	-10%	0%	·
Oc1ccc(/C=N/NC(=S)Nc2cccnc2)cc1O	?	-32%	?	?	-14%	11µM*
O=C(C1CCN(CCCc2ccccc2)CC1)N(CCc1ccccc1)Cc1ccccc1	?	1.1µM*	?	14µM*	?	-6%
CC1CC(C)CN(c2nc(N(C)c3ccccc3)nc(N)c2[N+](=O)[O-])C1 (stereo not given)	?	40µM*	-25%	10µM*	5%	-9%
N#CC1=C2SCN(C3CCCCC3)CN2C(=O)CC1c1ccc(Br)cc1 (stereo not given)	·	16µM*	?	2.8µM*	·	·
CC(/C=N/n1c(-c2ccco2)n[nH]c1=S)=C\c1ccco1	?	45µM*	?	1.4µM*	45µM*	-21%
Cc1ccc(C(=O)NCC(=O)OC(C(=O)Nc2cc(C(F)(F)F)ccc2Cl)c2ccccc2)cc1 (stereo not given)	·	-20%	·	·	·	·
CC(=O)Nc1ccc(S(=O)(=O)NCC(=O)Nc2ccc3c(c2)OCO3)cc1	·	-12%	24%	·	·	-1%
O=C(NCCc1c[nH]c2ccccc12)c1ccc2nc[nH]c2c1	50µM*	-31%	13%	-12%[59 µM]	·	?
CCC(=O)N1N=C(c2ccc(C)o2)CC1c1ccc(Br)cc1 (stereo not given)	?	-23%[57.1 µM]	-35%	?	50µM*	-3%
Cc1cc(/C=N/NC(=O)C(=O)NCc2ccccn2)c(C)n1-c1cccc(Br)c1	50µM*	?	6%	50µM*	5%	-27%
COC(=O)CCc1c(C)[nH]c(C(=O)OCc2ccccc2)c1C	50µM*	?	-38%	?	10%	-11%
CC1=C(C(=O)OCCBr)C(c2cccc3ccccc23)NC(=O)N1 (stereo not given)	-3%	-11%	-13%	79µM*	12%	·
Cc1c(O)c(=O)c2ccccc2n1C	-9%	22µM*	30%	45µM*	-27%	-1%
CCOC(=O)C1(Cc2ccccc2C)CCCN(C(=O)c2ccoc2)C1 (stereo not given)	-8%	-22%	15%	·	-1%	·
Clc1cccc(N2CCN(c3nc4ccccc4c4nc(-c5cccnc5)nn34)CC2)c1	-1%	-8%	24%	4%[59 µM]	·	·
Cc1ccc(NC(=O)C2C3C=CC4(O3)C2C(=O)N(CCCN2CCCC(C)C2)C4C(=O)NC2CCCCC2)cc1 (stereo not given)	1%	-14%	1%	?	14%	·
COc1ccc(N2CCN(C(=O)Cc3coc4cc(C)ccc34)CC2)cc1	40µM*	-30%[57.1 µM]	-12%	45µM*	4%	·
COc1ccc(-c2nc(-c3ccccc3)c(-c3cc([N+](=O)[O-])ccc3C)[nH]2)cc1O	40µM*	45µM*	?	50µM*	12%	-22%
